From PubChem BioAssay (Tox21)
Inconclusive results are not listed. A call without a number means that no potency is given here. A structure can be active in one record and inactive in another. Calls of active or inactive are those of the source. Calls come from the whole dose curve.

Assays:
[1] = biological target: Acetylcholinesterase (Homo sapiens) (UniProt P22303); experiment: Acetylcholinesterase (AChE) small molecule antagonists: colormetric cell-based qHTS assay (AID 1347395); note: nearly all actives have a fitted effect of over 30% in size; note: potency is the fitted concentration of half-maximal effect
Outline: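 Colorimetric read-out: DTNB detects thiocholine released when cellular AChE in SH-SY5Y cells hydrolyses acetylthiocholine. Cells attached overnight, received compound for 30 min at 37 C, then substrate mix for 90 min at 37 C.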

[2] = biological target: Acetylcholinesterase (Homo sapiens) (UniProt P22303); experiment: Acetylcholinesterase (AChE) small molecule antagonists: enzyme-based qHTS assay (AID 1347397); settings: Potency: AChE enzyme activity inhibition; outcome: AChE enzyme activity inhibition; note: nearly all actives have a fitted effect of over 55% in size
Outline: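 Tox21 library chemicals are tested in qHTS format against recombinant human AChE. The enzyme, dispensed at 50 mU/mL, sits with compound for 30 min at room temperature. A DTNB–acetylthiocholine cocktail follows, and colour is read after 10 min.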

[3] = biological target: Acetylcholinesterase (Homo sapiens) (UniProt P22303); experiment: Acetylcholinesterase (AChE) small molecule antagonists: fluorescence cell-based qHTS assay (AID 1347398); settings: Potency: AChE activity; outcome: AChE activity; note: nearly all actives have a fitted effect of over 50% in size
Outline: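 Cellular AChE inhibition: SH-SY5Y cells treated with test chemical for 30 min at 37 C, then acetylthiocholine hydrolysis followed over 40 min at room temperature via thiocholine-reactive Thiolite Green fluorescence (490/520 nm).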

[4] = biological target: Acetylcholinesterase (Homo sapiens) (UniProt P22303); experiment: Acetylcholinesterase (AChE) small molecule antagonists: enzyme-based qHTS assay with human liver microsomes (AID 1347399); settings: Potency: qHTS inhibition; outcome: qHTS inhibition; note: nearly all actives have a fitted effect of over 60% in size
Outline: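 Recombinant human AChE (50 mU/mL in the enzyme mix) and human liver microsomes (0.25 mg/mL final) were preincubated with compound and NADPH (0.25 mg/mL final) for 30 min at 37 C. Acetylthiocholine/DTNB was then added; thiocholine was read colorimetrically after 10 min at room temperature.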

Chain of Acetylcholinesterase (Homo sapiens) (P22303 whole entry, looked up): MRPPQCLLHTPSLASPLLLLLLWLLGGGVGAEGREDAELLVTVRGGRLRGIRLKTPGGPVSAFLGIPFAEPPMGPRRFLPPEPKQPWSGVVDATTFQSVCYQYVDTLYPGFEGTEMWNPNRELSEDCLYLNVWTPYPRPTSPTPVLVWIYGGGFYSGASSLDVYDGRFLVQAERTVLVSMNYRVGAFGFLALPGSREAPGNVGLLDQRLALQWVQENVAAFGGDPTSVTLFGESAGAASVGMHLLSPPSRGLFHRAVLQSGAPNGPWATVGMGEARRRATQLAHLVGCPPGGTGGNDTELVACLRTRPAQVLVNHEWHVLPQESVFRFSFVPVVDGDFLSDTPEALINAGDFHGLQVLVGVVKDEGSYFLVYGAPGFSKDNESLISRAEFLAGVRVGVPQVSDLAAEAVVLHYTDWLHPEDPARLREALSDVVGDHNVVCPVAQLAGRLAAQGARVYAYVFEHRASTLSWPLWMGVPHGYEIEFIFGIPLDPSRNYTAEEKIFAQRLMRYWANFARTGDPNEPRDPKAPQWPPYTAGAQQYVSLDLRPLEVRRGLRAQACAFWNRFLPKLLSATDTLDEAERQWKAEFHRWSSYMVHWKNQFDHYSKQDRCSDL

Structure (SMILES) | Potency [1] | Potency [2] | Potency [3] | Potency [4] | outcome [1] | outcome [2] | outcome [3] | outcome [4]
COC(=O)c1c(C)cc(O)c(C)c1O | inactive | inactive | inactive | inactive | – | – | – | –
Oc1cc(O)c(Cl)cc1Cl | inactive | inactive | inactive | inactive | – | – | – | –
NS(=O)(=O)c1ccc(N2CCCCS2(=O)=O)cc1 | inactive | inactive | inactive | inactive | – | – | – | –
ClCCCl | inactive | inactive | inactive | inactive | – | – | – | –
CCC(C(=O)OCCN1CCOC(c2ccccc2)C1C)c1ccccc1 (stereo not given) | inactive | inactive | inactive | inactive | – | – | – | –
O=C1c2ccccc2CCc2ccccc21 | inactive | inactive | inactive | inactive | – | – | – | –
CN(C)Cc1ccccc1 | inactive | inactive | inactive | inactive | – | – | – | –
CCOCCOCC | inactive | inactive | inactive | inactive | – | – | – | –
CCCCCN(CCCOC)C(=O)C(CCC(=O)O)NC(=O)c1ccc(Cl)c(Cl)c1 (stereo not given) | inactive | inactive | inactive | inactive | – | – | – | –
CC(C)=CC=O | inactive | inactive | inactive | inactive | – | – | – | –
OC[C@H]1O[C@H](O[C@H]2O[C@H](CO)[C@@H](O)[C@H](O)[C@H]2O)[C@H](O)[C@@H](O)[C@@H]1O | inactive | inactive | inactive | inactive | – | – | – | –
O=C(N/N=C/c1ccc([N+](=O)[O-])o1)c1ccc(O)cc1 | inactive | inactive | inactive | inactive | – | – | – | –
c1cc(CCCc2ccncc2)ccn1 | inactive | inactive | inactive | inactive | – | – | – | –
CCOC(=O)OC(C)OC1=C(C(=O)Nc2ccccn2)N(C)S(=O)(=O)c2ccccc21 (stereo not given) | inactive | inactive | inactive | inactive | – | – | – | –
CC(C)(C)C1=CC(=O)C=C(C(C)(C)C)C1=O | inactive | inactive | inactive | inactive | – | – | – | –
O=S(=O)(O)c1cc(O)c(O)c(S(=O)(=O)O)c1 | inactive | inactive | inactive | inactive | – | – | – | –
On1nnc2ccccc21 | inactive | inactive | inactive | inactive | – | – | – | –
CC(=O)Oc1ccc(C)cc1 | inactive | inactive | inactive | inactive | – | – | – | –
COC(=O)Nc1nc2ccc(Sc3ccccc3)cc2[nH]1 | inactive | inactive | inactive | inactive | – | – | – | –
O=S1(=O)CC=CC1 | inactive | inactive | inactive | inactive | – | – | – | –

Structure (SMILES) | Potency [1] | Potency [2] | Potency [3] | Potency [4] | outcome [1] | outcome [2] | outcome [3] | outcome [4]
CCCCNC(=O)NCCCC | inactive | inactive | inactive | inactive | – | – | – | –
CC(C)(C)OC(=O)c1cccc(N)c1 | inactive | inactive | inactive | inactive | – | – | – | –
CCCCCCCC(=O)OCCCCCC | inactive | inactive | inactive | inactive | – | – | – | –
CC(=O)CC(=O)N(C)C | inactive | inactive | inactive | inactive | – | – | – | –
COc1ccc2c(c1)c(CC(=O)OCC(=O)O)c(C)n2C(=O)c1ccc(Cl)cc1 | inactive | inactive | inactive | inactive | – | – | – | –
O=S(=O)(O)c1cc(Cl)c(Cl)cc1Cl | inactive | inactive | inactive | inactive | – | – | – | –
Cc1ccccc1CCO | inactive | inactive | inactive | inactive | – | – | – | –
Cc1cc(N)n(-c2ccccc2)n1 | inactive | inactive | inactive | inactive | – | – | – | –
C[C@]12CCC(=O)C=C1CC[C@@H]1[C@@H]2CC[C@@]2(C)[C@H]1CC[C@]2(O)C(=O)CO | inactive | inactive | inactive | inactive | – | – | – | –
Cc1c(C)c2c(c(C)c1O)CC[C@@](C)(CCC[C@H](C)CCC[C@H](C)CCCC(C)C)O2 | inactive | inactive | inactive | inactive | – | – | – | –
CC(C)C(=O)OCc1ccccc1 | inactive | inactive | inactive | inactive | – | – | – | –
IC(I)I | inactive | inactive | inactive | inactive | – | – | – | –
Clc1cc(Cl)nc(Cl)n1 | inactive | inactive | inactive | inactive | – | – | – | –
CC(=O)c1nccs1 | inactive | inactive | inactive | inactive | – | – | – | –
CCCC(O)C(O)CO (stereo not given) | inactive | inactive | inactive | inactive | – | – | – | –
CCCCN=C(N)N=C(N)N | inactive | inactive | inactive | inactive | – | – | – | –
CCCCCCOCCO | inactive | inactive | inactive | inactive | – | – | – | –
CCCCCOC(C)=O | 32.1 µM (active) and inactive | inactive | inactive | inactive | – | – | – | –
CCCCCCCCCCC | inactive | inactive | inactive | inactive | – | – | – | –
CN1CCCC1=O | inactive | inactive | inactive | inactive | – | – | – | –

Structure (SMILES) | Potency [1] | Potency [2] | Potency [3] | Potency [4] | outcome [1] | outcome [2] | outcome [3] | outcome [4]
O=C(c1ccc(O)cc1)c1ccc(O)cc1O | inactive | inactive | inactive | inactive | – | – | – | –
CC(C)(C)C(=O)NCCCC(=O)O | inactive | inactive | inactive | inactive | – | – | – | –
CC(=O)OC(C)(C)C | inactive | inactive | inactive | inactive | – | – | – | –
C=CCc1cc(OC)c(O)c(C(=O)NCCO)c1 | inactive | inactive | inactive | inactive | – | – | – | –
CCCCCCCC/C=C\CCCCCCCC(=O)OC[C@@H](O)[C@H]1OC[C@H](O)[C@H]1O | inactive | inactive | inactive | inactive | – | – | – | –
CC(C)CC=O | inactive | inactive | inactive | inactive | – | – | – | –
CCC(CC)C(=O)O | inactive | inactive | inactive | inactive | – | – | – | –
CC/C=C\C/C=C\C/C=C\CCCCCCCC(=O)O | inactive | inactive | inactive | inactive | – | – | – | –
OCC1CCC(CO)CC1 (stereo not given) | inactive | inactive | inactive | inactive | – | – | – | –
CN(C)c1cccc(O)c1 | inactive | inactive | inactive | inactive | – | – | – | –
OC1CCCCCCCCCCC1 | inactive | inactive | inactive | inactive | – | – | – | –
O=c1c2ccccc2oc2ccccc12 | inactive | inactive | inactive | inactive | – | – | – | –
O=Cc1ccc(O)c(O)c1O | inactive | inactive | inactive | inactive | – | – | – | –
Oc1ccccc1Cc1ccccc1O | inactive | inactive | inactive | inactive | – | – | – | –
COC(=O)N/N=C/c1c[n+]([O-])c2ccccc2[n+]1[O-] | inactive | inactive | inactive | inactive | – | – | – | –
NC(=O)N1C(=O)C(C(=O)c2cc(Cl)cs2)c2cc(F)c(Cl)cc21 (stereo not given) | inactive | inactive | inactive | inactive | – | – | – | –
C1CNCCN1 | – | – | – | – | inactive | inactive | inactive | inactive
CN(C)CCN(Cc1ccsc1)c1ccccn1 | inactive | inactive | inactive | inactive | – | – | – | –
CC(=O)Oc1ccc([N+](=O)[O-])cc1CCl | inactive | inactive | inactive | inactive | – | – | – | –
Oc1ccc2ccccc2c1N=Nc1ccccc1 | inactive | inactive | inactive | inactive | – | – | – | –
